Source: PubChem BioAssay (Tox21)
Several values for one entry are separate records, joined by “and”; a condition that tells them apart may be missing. Identical values can stand only once. Inconclusive results are not listed. Entries that show only a call come without a potency. Some structures have more than one record in an assay (separate samples or runs), and their calls can disagree. Activity calls are given as the source filed them. Unless noted, calls follow the shape of the dose curve; as a rule, active = well fitted curve in the direction sought with a large enough effect in the repeat runs; inconclusive = weak or mixed curves; inactive = no such curve, though single readings can be large; an effect the other way counts as inactive or inconclusive.

Legend:
[1] = qHTS assay to identify small molecule agonists of the NFkB signaling pathway (AID 1159509; active = well fitted curve in the direction sought with a large enough effect in the signal ratio in the repeat runs, not every such curve was filed as active; the % refers to the signal ratio; also: series mostly up to about 61 µM)
Outline: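 Pathway activation was measured in ME-180 cells stably expressing beta-lactamase under NF-kB response element control. Substrate cleavage was read as the 460/530 nm emission shift after 5 hr compound incubation.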

[2] = qHTS assay to identify small molecule agonists of the NFkB signaling pathway - cell viability counter screen (AID 1159515; calls by dose curve; also: series mostly up to about 61 µM; nearly all actives have a fitted effect of over 55% in size)
Outline: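 Counter screen run alongside the NFkB-bla agonist assay: ME-180 reporter cells exposed to compounds for 5 hr, then lysed with CellTiter-Glo in the same wells. Luminescence, read after 30 min, reflects viable cells.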

[3] = qHTS assay to identify small molecule agonists of the endoplasmic reticulum stress response signaling pathway (AID 1159516; active = well fitted activation curve with a large enough effect in the signal ratio in the repeat runs, not every such curve was filed as active; the % refers to the signal ratio)
Outline: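 For this screen, HeLa cells stably carrying beta-lactamase under the ER stress response element received test compounds, positive controls or DMSO for 5 hr at 37 C; B/G FRET substrate was then added and dual-wavelength emission recorded.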

[4] = qHTS assay to identify small molecule agonists of the endoplasmic reticulum stress response signaling pathway - cell viability counter screen (AID 1159517; calls by dose curve; also: series mostly up to about 61 µM; nearly all actives have a fitted effect of over 50% in size)
Outline: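 ESRE-bla HeLa cells (1,500/well) were plated overnight at 37 C and exposed to compounds for 5 hr. After the 2 hr beta-lactamase substrate read, CellTiter-Glo went into the same wells, and luminescence was read after 30 min at room temperature.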

[5] = qHTS assay to identify small molecule antagonists of the retinoid-related orphan receptor gamma (ROR-gamma) signaling pathway - cell viability counter screen (AID 1159520); also: nearly all actives have a fitted effect of over 50% in size
Outline: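 Cytotoxicity was read from cellular ATP (CellTiter-Glo luminescence) after 16 hr at 37 C with 1 uM doxycycline induction. The inducer was added 2 hr after compound transfer to Tet-on ROR gamma CHO cells.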

[6] = molecular target: Nuclear receptor ROR-gamma (Homo sapiens) (UniProt P51449); test: qHTS assay to identify small molecule antagonists of the retinoid-related orphan receptor gamma (ROR-gamma) signaling pathway (AID 1159521; also: nearly all actives have a fitted effect of over 50% in size; also: potency is read from the fitted curve at half-maximal effect)
Outline: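 Tet-on RORγ CHO cells carrying a ROR response element–luciferase reporter were pretreated with compounds for 2 h, then induced with 1 uM (final) doxycycline hyclate for 16 h at 37 C. Antagonism was read as decreased ONE-Glo luminescence.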

[7] = qHTS assay to identify small molecule agonists of the AP-1 signaling pathway - cell viability counter screen (AID 1159525; calls by dose curve; also: nearly all actives have a fitted effect of over 55% in size)
Outline: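 Intracellular ATP by Cell Titer Glo luminescence (30 min, RT) in the same ME-180 AP-1-bla wells after the 5 h compound exposure at 37 °C. Normalised to tetra n-octyl ammonium bromide and DMSO controls.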

[8] = qHTS assay to identify small molecule agonists of the AP-1 signaling pathway (AID 1159526; calls by dose curve)
[9] = qHTS assay to identify small molecule agonists of the RXR signaling pathway - cell viability counter screen (AID 1159529); also: series mostly up to about 77 µM; nearly all actives have a fitted effect of over 50% in size
Outline: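 RXR-alpha-UAS-bla HEK 293T cells in medium with 2% charcoal-stripped FBS were preincubated 5 hr, then exposed to compounds for 16 hr at 37 C. Viability was read as CellTiter-Glo luminescence after 30 min at room temperature.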

[10] = qHTS assay to identify small molecule antagonists of the retinoid acid receptor (RAR) signaling pathway - cell viability counter screen (AID 1159551); also: nearly all actives have a fitted effect of over 35% in size
Outline: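 Measured by luminescent ATP detection, viability reflects C3RL4 cells treated 6 h at 37 C with test chemicals in the presence of 1 uM (final) retinol.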

[11] = qHTS assay to identify small molecule antagonists of the retinoic acid receptor (RAR) signaling pathway (AID 1159552; also: nearly all actives have a fitted effect of over 50% in size; also: potency is read from the fitted curve at half-maximal effect)
Outline: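 RARE-luc C3RL4 cells; cpds + 1 uM (final) retinol, 6 hr, 37 C/5% CO2; luciferase reagent, 30 min RT, luminescence readout. Inhibitors of retinol-driven signal scored.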

[12] = qHTS assay to identify small molecule antagonists of the estrogen related receptor (ERR) signaling pathway from Tox21 library - cell viability counter screen (AID 1224834); also: nearly all actives have a fitted effect of over 30% in size
Outline: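 Seeded ERR cells were rested 6 h at 37 C/5% CO2 before compounds, positive and negative controls or DMSO were added. Incubation continued for 17.5 h, and viability was then quantified by CellTiter-Fluor fluorescence.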

[13] = molecular target: Retinoic acid receptor RXR-alpha (Homo sapiens) (UniProt P19793); test: qHTS assay to identify small molecule agonists of the RXR signaling pathway (AID 1159527; calls by dose curve; also: nearly all actives have a fitted effect of over 35% in size)
Outline: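 GeneBLAzer RXR-alpha-UAS-bla HEK 293T cells in medium with 2% charcoal-stripped FBS, pre-incubated 5 hr at 37 C, then exposed to compounds 16 hr. Beta-lactamase reporter read by FRET substrate, 2 hr room temperature, 460/530 nm emission.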

[14] = qHTS assay to identify small molecule agonists of the retinoic acid receptor (RAR) signaling pathway (AID 1159553); also: potency is read from the fitted curve at half-maximal effect
Outline: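 6 hr compound exposure (DMSO vehicle) of overnight-plated C3RL4 RARE-luc cells at 37 C; luminescence quantified after 30 min RT with luciferase reagent.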

[15] = qHTS assay to identify small molecule antagonists of the estrogen related receptor (ERR) signaling pathway - cell viability counter screen (AID 1224818); also: series mostly up to about 46 µM
Outline: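 Compounds dissolved in DMSO were applied to ERR cells seeded at 2,000 per well 6 h earlier. Cell viability followed 17.5 h later via 30-min CellTiter-Fluor fluorescence.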

[16] = qHTS assay to identify small molecule antagonists of the estrogen related receptor signaling pathway with the pleiotropic PPARgamma coactivator (PGC) cell viability counter screen (AID 1224822; also: series mostly up to about 46 µM)
Outline: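 Counter screen for cell viability: PGC/ERR cells, 6 h pre-incubation after plating, 17.5 h compound exposure at 37 C, fluorescence from CellTiter-Fluor after 30 min.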

Chain of Retinoic acid receptor RXR-alpha (Homo sapiens) (P19793 whole entry, looked up): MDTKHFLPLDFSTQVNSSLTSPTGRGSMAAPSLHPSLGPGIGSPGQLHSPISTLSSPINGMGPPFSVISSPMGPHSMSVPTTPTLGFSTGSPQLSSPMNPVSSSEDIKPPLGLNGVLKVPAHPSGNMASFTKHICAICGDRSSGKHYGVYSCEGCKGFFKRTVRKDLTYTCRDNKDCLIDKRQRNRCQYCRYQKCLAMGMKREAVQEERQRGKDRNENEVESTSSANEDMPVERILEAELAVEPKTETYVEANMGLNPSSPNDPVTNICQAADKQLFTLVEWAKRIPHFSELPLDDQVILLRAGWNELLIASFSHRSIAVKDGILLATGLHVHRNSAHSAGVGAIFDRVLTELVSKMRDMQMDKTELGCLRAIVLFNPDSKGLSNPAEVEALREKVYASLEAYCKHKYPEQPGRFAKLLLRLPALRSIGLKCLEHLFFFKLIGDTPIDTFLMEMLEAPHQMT

SMILES	outcome [1]	outcome [2]	outcome [3]	Potency [4]	outcome [5]	Potency [6]	outcome [7]	Potency [8]	Potency [9]	outcome [10]	Potency [11]	Potency [12]	Potency [13]	Potency [14]	outcome [15]	outcome [16]
Oc1cccc(O)c1	inactive	inactive	inactive	inactive	inactive	inactive	inactive	inactive	inactive	inactive	inactive	inactive				
CCCCOCCOCCOC(C)=O	inactive	inactive	inactive	inactive	inactive	inactive	inactive	inactive	inactive	inactive	inactive	inactive	inactive	inactive		
CCc1cc(C(N)=S)ccn1	inactive	inactive	inactive	inactive	inactive	inactive		inactive	inactive	inactive	inactive	inactive	inactive	inactive		
Cc1ccc(O)c(-n2nc3ccccc3n2)c1	inactive	inactive	inactive	inactive	inactive	inactive	inactive	inactive	inactive		inactive	inactive	inactive	1.52 µM (active) and 1.93 µM (active) and 2.98 µM (active)		
Cc1c(N(C)CS(=O)(=O)O)c(=O)n(-c2ccccc2)n1C	inactive	inactive	inactive	inactive	inactive	inactive		inactive	inactive	inactive	inactive	inactive	inactive	inactive		
O=C(O)CN(CC(=O)O)CC(=O)O	inactive	inactive	inactive	inactive	inactive	inactive	inactive	inactive	inactive	inactive	inactive	inactive	inactive	inactive		
NC(=O)NO	inactive	inactive	inactive	inactive	inactive	inactive	inactive	inactive	inactive	inactive	inactive	inactive	inactive		inactive	inactive
COc1cc(C=O)ccc1O	inactive	inactive	inactive	inactive	inactive	inactive	inactive	inactive	inactive	inactive	inactive	inactive	inactive	inactive		
COc1ccc(C(=O)c2ccccc2)c(O)c1	inactive	inactive	inactive	inactive	inactive	inactive		inactive	inactive	inactive	inactive	inactive	inactive	61.1 µM (active) and 23.7 µM (active)		
Cn1cnc2c1c(=O)[nH]c(=O)n2C	inactive	inactive	inactive	inactive	inactive	inactive	inactive	inactive	inactive	inactive	inactive	inactive	inactive		inactive	inactive
CCOCCO	inactive	inactive	inactive	inactive	inactive	inactive	inactive	inactive	inactive	inactive	inactive	inactive	inactive			
Cc1cnc(NC(=O)C2=C(O)c3ccccc3S(=O)(=O)N2C)s1	inactive	inactive	inactive	inactive	inactive	inactive		inactive	inactive	inactive	inactive	inactive	inactive	inactive	inactive	inactive
CC(=O)CCC(C)C	inactive	inactive	inactive	inactive	inactive	inactive	inactive	inactive	inactive	inactive	inactive	inactive	inactive			
C=C(C)C(N)=O	inactive	inactive	inactive	inactive	inactive	inactive	inactive	inactive	inactive	inactive	inactive	inactive	inactive	inactive		
C=C(C)OC(C)=O	inactive	inactive	inactive	inactive	inactive	inactive	inactive	inactive	inactive	inactive	inactive	inactive	inactive			
COC(=O)c1ccc(C=O)cc1	inactive	inactive	inactive	inactive	inactive	inactive	inactive	inactive	inactive	inactive	inactive	inactive	inactive			
COC1=CC(=O)C[C@@H](C)[C@]12Oc1c(Cl)c(OC)cc(OC)c1C2=O	inactive	inactive	inactive	inactive	inactive	8.56 µM (active) and 19.3 µM (active) and inactive	inactive	inactive	inactive	inactive	9.6 µM (active)		inactive	inactive		
CN(C)C=O	inactive	inactive	inactive	inactive	inactive	inactive	inactive	inactive	inactive	inactive	inactive	inactive	inactive			
